Sequences and labels used below:
B1: chr10:99876058:99876159:-|3pUTR|ENSG00000107554|msi1|FALSE|bound_elsewhere (ssRNA)
RNA: GGGAGUUCUACAGUCCGACGAUCUUGAGCCUAAUGGAAGACUGGAUGUCUUUCUUCUUCAUCCAAGCACCCUAAUGACUGUUUAGUUACAUCCAUAGAUGCAGACAACAUAACACCUGUGACUUACUUGAAUUGGGAUAAGCCCAACAGAGGAUUGAGCAUCA
B2: ENSG00000107021:stop:overlap|stop_codon|ENSG00000107021|stop_codon|NA|stop_codon (ssRNA)
RNA: GGGAGUUCUACAGUCCGACGAUCACCCCAUCACAGAUGUCUGCCAGAUCCUGCAGAAAGCCAAGGAGCUCCAAGACUCAAAGUAGCCCGGCGGCAAGAGGCCCAUGUUCCGGAGAGAAGCCUCCCGACCCUGUGCCCUGGCUCCAACAGAGGAUUGAGCAUCA
B3: ENSG00000136451:be:win_2701|3pUTR|ENSG00000136451|bound_else_gene|NA|bound_elsewhere_windowed (ssRNA)
RNA: GGGAGUUCUACAGUCCGACGAUCUGUAAAUAUGGACAUCACUUUUUUUUUCUUUGAGAAAACACUUGUAUCAGCUUUGUGGUGUUUUCAGGGAGACAGCUGUCUGCAUUCCCUGUAGAAACCCAGCAAUGAUUAUGCACGUUGCAACAGAGGAUUGAGCAUCA
B4: chr8:73046310:73046411:+|3pUTR|ENSG00000147601|msi1|total|mutant (ssRNA)
RNA: GGGAGUUCUACAGUCCGACGAUCUUGUAUUCUUUAAGAACCUUAUUUUGAUAAAAUGUAAAUUUGUUGAACCCUGCCACAUUCCGUAUCCCCACCCCCAAAUCCUGUUCCAAUGAAAAAAUUAAAACCUGAUACGAAAAAAAACAACAGAGGAUUGAGCAUCA
B5: chr4:70820284:70820384:-|3pUTR|ENSG00000132463|msi1_unk|FALSE|overlapping (ssRNA)
RNA: GGGAGUUCUACAGUCCGACGAUCUGAACUGGUAUGGUUUGGCAGAAUAGUUUUAAAUUUUGCUGUAUUUGAUUACUUAGAGAUAGGAAUUUUUAAAAAUCAAAACAAAAAAUACCACAGCUUAGUGUAAAUGACAAUUUGGCGCAACAGAGGAUUGAGCAUCA
B6: chr8:25429562:25429664:-|3pUTR|ENSG00000104756|unk|total|mutant (ssRNA)
RNA: GGGAGUUCUACAGUCCGACGAUCAGAAAAGCACUCAUUUAACCGAUGCCGGGAAACCCGAUAUUGCUGCCUUUUGAAUGGGGCCGGGGGGUUUACCUGGUUUUAUGACCAGGCACCGUAUCUAUUAUAUUUGCUUUUAAACCGCAACAGAGGAUUGAGCAUCA
B7: ENSG00000152661:stop:overlap|stop_codon|ENSG00000152661|stop_codon|NA|stop_codon (ssRNA)
RNA: GGGAGUUCUACAGUCCGACGAUCCUUCAAGCAGAGCCAGCAGUCGUGCCAGCAGCAGACCUCGGCCUGAUGACCUGGAGAUCUAGAUACAGGCUUGAAAGCAUCAAGAUUCCACUCAAUUGUGGAGAAGAAAAAAGGUGCUGUCAACAGAGGAUUGAGCAUCA
B8: chr5:116443554:116446612:-|three_prime_utr|ENSG00000092421|control|control|control (ssRNA)
RNA: GGGAGUUCUACAGUCCGACGAUCCCGCCAGUGUUACAGCUUUCUGUUGCAGCAGAUAAAUGCCAUGUUGGGCAACUAUGUCAUAGAUUUCUGCUCCUCCUCUCUUUUAAUGAAAUAACGUGACCGUUAACGCAAGUAACUCUUCAACAGAGGAUUGAGCAUCA
B9: chr20:59325757:59325866:+|3pUTR|ENSG00000124205|unk|FALSE|unique (ssRNA)
RNA: GGGAGUUCUACAGUCCGACGAUCUUAUGUGGAUCUGUUCAAAGUAGUCACUGUAUAUACGUAUAGAGAGGUAGAUAGGUAGGUAGAUUUUAAAUUGCAUUCUGAAUACAAACUCAUACUCCUUAGAGCUUGAAUUACAUUUUUCAACAGAGGAUUGAGCAUCA
B10: chr8:140515610:140515764:+|3pUTR|ENSG00000104472|unk|FALSE|unique (ssRNA)
RNA: GGGAGUUCUACAGUCCGACGAUCUUUUGGAAUCAGUUCUUAUAAACAGCUCGAUUCAGUUUUAGCUAAAUUUAUAGUUUAGGUAGUAUGUUACAUUUGAAUUUUUGUCUUAAGAAAAGUUGACUGUUCAGAUAUUUUUCUACUCAACAGAGGAUUGAGCAUCA
B11: chr9:74692981:74693082:+|3pUTR|ENSG00000198963|unk|FALSE|unique (ssRNA)
RNA: GGGAGUUCUACAGUCCGACGAUCUUUUAUAUUACUUUAGAAUGUAAUAGGUUUUUGUCCUUAUUUUAUGUCCUGUAAAUUAUUAGUUCAAUACUGUUAGCAUUCCCGGAUAAUGCACACAUGAUUUCUGAAUGUUUUCUGUAACAACAGAGGAUUGAGCAUCA
B12: chr12:50748518:50748596:+|3pUTR|ENSG00000066084|msi1_unk|FALSE|overlapping (ssRNA)
RNA: GGGAGUUCUACAGUCCGACGAUCUCAAAUUCAAACUACAGUACUGUGUAAUUAUGUAUAAAGUUUUUUUAUUUAUUUGAAGUUAGACUAGAUAUACGUUUUUAAAUUUAACAUCUGGCUGGACAGUGUUCUAUUAACUCAUUGCAACAGAGGAUUGAGCAUCA
B13: ENSG00000124766:be:win_3651|3pUTR|ENSG00000124766|bound_else_gene|NA|bound_elsewhere_windowed (ssRNA)
RNA: GGGAGUUCUACAGUCCGACGAUCUCGCUAAAUAUAAUUGUUUUAGUCUUAUGGCAUGAUGAUAGCAUAUGUGUUCAGGUUUAUAGCUGUUGUGUUUAAAAAUUGAAAAAAGUGGAAAACAUCUUUGUACAUUUAAGUCUGUAUCAACAGAGGAUUGAGCAUCA
B14: chr5:159157431:159157536:-|3pUTR|ENSG00000145860|unk|total|mutant (ssRNA)
RNA: GGGAGUUCUACAGUCCGACGAUCCAAAAAGUGUUUUUCAGACCUCGGUAUUCCUAAUGUGGGAUGUGACUUUAUUUUAUUUUCCGCCGCAAAUUUGGAUGCCGACUGACAGACACCGCUGAAUGUCUUAAUAAAUUUAAAUUUCAACAGAGGAUUGAGCAUCA
B15: chr18:9400975:9401076:+|3pUTR|ENSG00000128791|msi1|total|mutant (ssRNA)
RNA: GGGAGUUCUACAGUCCGACGAUCUAUAAAAACCGAUAAUGCUCUUGGACACAUUUUGUAUUAUUCAUGAUCUGAACCGCCGUCCGUUAAAAGAUCAUUUGUAAUAUUAUGAUCAACUGUUAUAAAUUAAGGUCUUAAUACCUUCAACAGAGGAUUGAGCAUCA
B16: chr20:59325757:59325866:+|3pUTR|ENSG00000124205|unk|total|mutant (ssRNA)
RNA: GGGAGUUCUACAGUCCGACGAUCUUAUGUGGAUCUGUUCAAAGCCGUCACUGUAUAUACGUACCGAGAGGCCGACCGGCCGGCCGAUUUUAAAUUGCAUUCUGAAUACAAACUCAUACUCCUCCGAGCUUGAAUUACAUUUUUCAACAGAGGAUUGAGCAUCA
B17: chr5:159157431:159157536:-|3pUTR|ENSG00000145860|unk|FALSE|bound_elsewhere (ssRNA)
RNA: B14 RNA with C83U, C84A, C86U, C87A, C101U, C102A, C115U, C116A
B18: chr18:9400975:9401076:+|3pUTR|ENSG00000128791|msi1|FALSE|unique (ssRNA)
RNA: B15 RNA with C32U, C33A, C76U, C77A, C79U, C80A, C83U, C84A
B19: chr4:42087128:42087229:+|3pUTR|ENSG00000014824|msi1|FALSE|unique (ssRNA)
RNA: GGGAGUUCUACAGUCCGACGAUCAUUUUGUAUAAUAUAGUUCAUACUGUGUCUGUGAGUUUCUUCAGUUACAAAUGGGCAUUUAGUAUAGUUAUAUUGACUAUAACAUGUAAGUAAAUAGCUUUCUACUGACCCUAAGUUAUCCAACAGAGGAUUGAGCAUCA
B20: chr8:140515610:140515764:+|3pUTR|ENSG00000104472|unk|total|mutant (ssRNA)
RNA: B10 RNA with U62C, A63C, U74C, A75C, U79C, A80C, U83C, A84C

Data on 20 molecules can be found in paper PMC12136788.

Where a chain is given by its changes, count along the chain named. The full ranking holds about 5,800 sequences; the median of “enrichment r” is about 0.54, and the highest 2% start at about 16. Many of the other results were omitted from the sample, so the highest values are more common in it than they were.

MSI1 full-length, sequence (Q61474 whole entry): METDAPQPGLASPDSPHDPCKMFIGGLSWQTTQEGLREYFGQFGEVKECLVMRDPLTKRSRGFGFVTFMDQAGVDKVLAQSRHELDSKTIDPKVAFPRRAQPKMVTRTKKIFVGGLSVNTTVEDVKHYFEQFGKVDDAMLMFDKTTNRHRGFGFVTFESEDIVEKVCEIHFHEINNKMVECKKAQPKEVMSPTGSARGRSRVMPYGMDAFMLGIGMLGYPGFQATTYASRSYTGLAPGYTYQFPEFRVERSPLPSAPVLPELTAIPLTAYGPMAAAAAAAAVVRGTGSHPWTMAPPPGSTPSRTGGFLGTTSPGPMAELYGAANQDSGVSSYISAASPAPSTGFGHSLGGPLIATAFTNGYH

This test concerns the target MSI1 full-length (mouse, UniProt Q61474 1-362). In words: nsRBNS (natural sequence RNA bind-n-seq); RBNS binding buffer (assumed for nsRBNS): 25 mM Tris pH 7.5, 150 mM KCl, 3 mM MgCl2, 0.01% Triton X-100, 500 ug/ml BSA, 20 U/ml SUPERase-In, 4 C; UNK is unkempt and MSI1 is Musashi-1; names of the RNAs are library labels; protein concentration not given here; high values mean tight binding.
Take B1: the binding signal is 0.725 enrichment R.

Consider B2, for which the binding signal came out at 0.38 enrichment R.

B3 came in with a binding signal of 0.266 enrichment R.

Molecule B4 displayed a binding signal of 2.83 enrichment R.

Take B5: the binding signal came to 4.91 enrichment R.

With B6, the binding signal is 0.472 enrichment R.

Take B7: the binding signal came to 0.49 enrichment R.

B8 came in with a binding signal of 0.417 enrichment R.

For the molecule B9, the binding signal worked out at 20.2 enrichment R.

Molecule B10 showed a binding signal of 69.1 enrichment R.

Regarding B11, the binding signal came to 2.02 enrichment R.

As for B12, the binding signal was found to be 5.2 enrichment R.

For B13, the binding signal is 2.43 enrichment R.

Take B14: the binding signal was 0.361 enrichment R.

B15: the binding signal was determined as 0.599 enrichment R.

B16 registered a binding signal of 0.342 enrichment R.

B17 gave a binding signal of 23.3 enrichment R.

On to B18, for which the binding signal is 24 enrichment R.

B19 gave a binding signal of 2.94 enrichment R.

B20 showed a binding signal of 0.336 enrichment R.
